In PubChem BioAssay (Tox21):
Inconclusive results are not listed. The source made the active and inactive calls. Unless noted, the call rests on the fitted dose curve; in most records, active means well fitted curve in the direction sought with a large enough effect in the repeat runs; inconclusive means weak or mixed curves; inactive means no such curve, though single readings can be large; an effect the other way counts as inactive or inconclusive.

Tests used:
[1] = qHTS assay to identify small molecule antagonists of the estrogen receptor beta (ER-beta) signaling pathway - cell viability counter screen (AID 1259382);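 further: HEK293T cells carrying ER-beta-UAS-bla reporter stimulated with estradiol; series mostly up to about 92 µM; nearly all actives have a fitted effect of over 55% in size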
Method in brief: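 Cells: ER-beta-UAS-bla HEK293T, 2,000/well, 2% CS-FBS, 6 hr settle. Cpd + E2 (1nM final), 16 hr, 37C/5% CO2. Bla FRET substrate 2 hr RT, then CellTiter-Glo 30 min RT, luminescence.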

[2] = target: Estrogen receptor (Homo sapiens) (UniProt P03372); assay: qHTS assay to identify small molecule agonists of the estrogen receptor alpha (ER-alpha) signaling pathway in the presence of an antagonist (AID 1259383; calls by dose curve; further: top concentration of the series differs between compounds; nearly all actives have a fitted effect of over 15% in size)
Estrogen receptor (Homo sapiens), sequence (P03372 whole entry, looked up): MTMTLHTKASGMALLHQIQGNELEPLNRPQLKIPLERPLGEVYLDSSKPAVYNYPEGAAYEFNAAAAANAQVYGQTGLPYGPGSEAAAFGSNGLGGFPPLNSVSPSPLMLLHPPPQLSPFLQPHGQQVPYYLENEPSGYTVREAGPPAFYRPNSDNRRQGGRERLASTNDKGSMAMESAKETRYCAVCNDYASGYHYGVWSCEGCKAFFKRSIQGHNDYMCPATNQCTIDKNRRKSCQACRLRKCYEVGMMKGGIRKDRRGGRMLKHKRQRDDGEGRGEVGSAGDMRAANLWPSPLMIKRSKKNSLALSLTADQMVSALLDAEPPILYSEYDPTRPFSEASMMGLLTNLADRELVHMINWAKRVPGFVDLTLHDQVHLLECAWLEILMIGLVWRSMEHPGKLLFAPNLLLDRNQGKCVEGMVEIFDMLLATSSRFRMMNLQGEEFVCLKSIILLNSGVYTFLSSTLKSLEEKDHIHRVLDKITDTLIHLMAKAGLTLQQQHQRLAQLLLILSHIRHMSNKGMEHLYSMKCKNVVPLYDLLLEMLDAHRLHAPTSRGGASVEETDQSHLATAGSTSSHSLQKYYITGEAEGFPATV
Method in brief: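 VM7Luc4E2, endog. ER-alpha + 4×ERE-luc; charcoal-stripped FBS, phenol red-free, 5 d; 24hr plating; +10.0nM ICI-182,780 (final); cpds 15 conc, 22hr, 37C/5% CO2; ONE-Glo luminescence.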

[3] = qHTS assay to identify small molecule agonists or antagonists of the thyroid stimulating hormone receptor (TSHR) signaling pathway - wild type cell line counter screen (AID 1259384; calls by dose curve)
Method in brief: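 Counter screen in untransfected Hek293: compounds (15-point titration, triplicate) plus phosphodiesterase inhibitor Ro20-1724 added after 18 h plating; 30 min RT. Intracellular cAMP via competitive d2/cryptate immunoassay, 1 h incubation.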

[4] = target: Thyrotropin receptor (Homo sapiens) (UniProt P16473); assay: qHTS assay to identify small molecule antagonists of the thyroid stimulating hormone receptor (TSHR) signaling pathway (AID 1259385; calls by dose curve; further: nearly all actives have a fitted effect of over 20% in size)
Thyrotropin receptor (Homo sapiens), sequence (P16473 whole entry, looked up): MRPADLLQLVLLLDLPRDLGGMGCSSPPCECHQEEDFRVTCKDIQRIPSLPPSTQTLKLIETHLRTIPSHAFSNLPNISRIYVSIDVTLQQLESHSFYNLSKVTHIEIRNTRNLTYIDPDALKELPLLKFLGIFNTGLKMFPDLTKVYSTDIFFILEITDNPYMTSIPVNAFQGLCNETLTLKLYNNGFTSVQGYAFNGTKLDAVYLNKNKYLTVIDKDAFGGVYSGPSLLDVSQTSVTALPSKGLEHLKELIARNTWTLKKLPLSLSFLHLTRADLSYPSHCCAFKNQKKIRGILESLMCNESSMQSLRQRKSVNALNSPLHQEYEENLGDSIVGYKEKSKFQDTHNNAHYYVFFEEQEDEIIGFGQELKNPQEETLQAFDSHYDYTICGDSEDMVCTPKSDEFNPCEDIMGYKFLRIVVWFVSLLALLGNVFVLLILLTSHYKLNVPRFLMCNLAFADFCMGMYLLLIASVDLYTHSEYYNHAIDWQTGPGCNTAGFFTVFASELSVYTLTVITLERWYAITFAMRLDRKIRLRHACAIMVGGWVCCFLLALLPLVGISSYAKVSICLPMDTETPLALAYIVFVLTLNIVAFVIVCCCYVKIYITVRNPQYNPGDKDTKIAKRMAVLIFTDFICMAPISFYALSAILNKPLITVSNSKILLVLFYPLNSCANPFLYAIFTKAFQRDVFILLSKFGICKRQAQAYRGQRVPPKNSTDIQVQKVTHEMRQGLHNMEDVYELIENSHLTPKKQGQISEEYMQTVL
Method in brief: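 Antagonist mode: compound-treated TSHR-expressing HEK293 cells were stimulated with 1.5 ng/mL TSH (final) in presence of Ro20-1724 for 30 min at RT. HTRF cAMP detection after 1 h; each compound tested at 15 concentrations, triplicate.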

[5] = qHTS assay to identify small molecule agonists of the estrogen receptor alpha (ER-alpha) signaling pathway in the presence of an antagonist - cell viability counter screen (AID 1259386);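 further: series mostly up to about 92 µM; cells exposed to compounds for 22 h at 37 °C before the viability read; nearly all actives have a fitted effect of over 30% in size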
Method in brief: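 VM7Luc4E2, stripped-serum pre-culture 5 d; 24hr plating; +ICI-182,780 10.0nM final; cpds 15 conc, 22hr, 37C/5% CO2; CellTiter-Fluor added at 21hr, fluorescence 1hr later.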

[6] = target: Progesterone receptor (Homo sapiens) (UniProt P06401); assay: qHTS assay to identify small molecule agonists of the progesterone receptor (PR) signaling pathway (AID 1346784; calls by dose curve; further: nearly all actives have a fitted effect of over 30% in size; further: potency means the concentration at half of the fitted maximal effect)
Progesterone receptor (Homo sapiens), sequence (P06401 whole entry, looked up): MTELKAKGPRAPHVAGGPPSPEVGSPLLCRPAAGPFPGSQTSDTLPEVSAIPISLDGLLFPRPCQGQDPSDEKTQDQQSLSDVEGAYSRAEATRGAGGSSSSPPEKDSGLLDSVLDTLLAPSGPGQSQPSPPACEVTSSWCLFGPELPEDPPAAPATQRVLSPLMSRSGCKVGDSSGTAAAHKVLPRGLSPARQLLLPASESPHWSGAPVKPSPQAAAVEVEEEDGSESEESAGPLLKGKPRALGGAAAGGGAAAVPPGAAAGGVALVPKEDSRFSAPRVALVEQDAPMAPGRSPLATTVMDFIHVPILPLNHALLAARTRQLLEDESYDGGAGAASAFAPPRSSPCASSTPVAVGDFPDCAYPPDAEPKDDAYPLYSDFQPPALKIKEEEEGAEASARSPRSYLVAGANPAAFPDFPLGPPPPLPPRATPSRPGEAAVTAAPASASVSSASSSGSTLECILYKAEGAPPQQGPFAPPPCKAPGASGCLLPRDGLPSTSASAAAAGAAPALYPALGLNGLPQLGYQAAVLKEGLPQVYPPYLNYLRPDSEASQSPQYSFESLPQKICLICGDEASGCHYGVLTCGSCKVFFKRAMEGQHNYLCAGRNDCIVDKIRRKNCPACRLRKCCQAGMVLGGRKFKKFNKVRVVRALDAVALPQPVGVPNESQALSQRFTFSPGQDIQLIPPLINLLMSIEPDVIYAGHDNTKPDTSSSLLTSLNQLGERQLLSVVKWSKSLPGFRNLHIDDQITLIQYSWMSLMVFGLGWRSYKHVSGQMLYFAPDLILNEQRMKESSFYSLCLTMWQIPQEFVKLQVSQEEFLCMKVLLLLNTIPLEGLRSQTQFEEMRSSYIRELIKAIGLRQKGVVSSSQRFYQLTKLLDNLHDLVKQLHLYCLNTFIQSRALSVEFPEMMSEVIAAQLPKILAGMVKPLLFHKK
Method in brief: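 Seed PR-UAS-bla HEK 293T cells (2% charcoal-stripped FBS), incubate 6 hr at 37C; add compounds in DMSO, 16 hr at 37C; add LiveBLAzer B/G substrate, 2 hr RT; read fluorescence intensity.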

[7] = target: Progesterone receptor (Homo sapiens) (UniProt P06401); assay: qHTS assay to identify small molecule antagonists of the progesterone receptor (PR) signaling pathway (AID 1346795; active means well fitted inhibition curve with a large enough effect in the signal ratio in the repeat runs, not every such curve was filed as active; the % refers to the signal ratio)
Method in brief: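 Screening used a GripTite HEK293T line with PR-responsive UAS-beta-lactamase. Cells were challenged with compound in the presence of 1 nM R5020 final for 16 hr at 37C; B/G FRET substrate, 2 hr room temperature, fluorescence.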

[8] = qHTS assay to identify small molecule antagonists of the progesterone receptor (PR) signaling pathway - cell viability counter screen (AID 1346798); further: series mostly up to about 92 µM; nearly all actives have a fitted effect of over 50% in size
Method in brief: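 Measures cytotoxicity in parallel with the PR antagonist reporter read: HEK293T PR-UAS-bla cells get compound and R5020 for 16 hr, and remaining viable cells are quantified by CellTiter-Glo luminescence.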

[9] = qHTS assay to identify small molecule agonists of the progesterone receptor (PR) signaling pathway - cell viability counter screen (AID 1346799; calls by dose curve; further: nearly all actives have a fitted effect of over 45% in size)
Method in brief: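 Using the same plates as the PR reporter screen, HEK293T PR-UAS-bla cells received compounds for 16 hr at 37C and were then lysed with CellTiter-Glo; luminescence was read 30 min later at room temperature.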

[10] = qHTS assay to identify small molecule antagonists of the TGF-beta/Smad signaling pathway - cell viability counter screen (AID 1346824); further: nearly all actives have a fitted effect of over 50% in size
Method in brief: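 Cytotoxicity counter-screen run in the same wells as the beta-lactamase Smad reporter read: CellTiter-Glo luminescence after 30 min at room temperature. HEK 293T SBE-bla cells had 5 hr compound exposure at 37 C with TGF-beta1 (0.25 ng/mL stock).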

[11] = qHTS assay to identify small molecule agonists of the TGF-beta/Smad signaling pathway (AID 1346859; active means well fitted activation curve with a large enough effect in the signal ratio in the repeat runs, not every such curve was filed as active; the % refers to the signal ratio; further: series mostly up to about 77 µM)
Method in brief: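 Beta-lactamase reporter activity downstream of Smad binding elements was measured in stably transfected HEK 293T cells; compounds were incubated for 5 hr, substrate for 2 hr at room temperature.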

[12] = target: Thyrotropin-releasing hormone receptor (Homo sapiens) (UniProt P34981); assay: qHTS assay to identify small molecule antagonists of the thyrotropin-releasing hormone receptor (TRHR) signaling pathway (AID 1346877; active means well fitted inhibition curve with a large enough effect in the repeat runs, not every such curve was filed as active; further: series mostly up to about 51 µM)
Thyrotropin-releasing hormone receptor (Homo sapiens), sequence (P34981 whole entry, looked up): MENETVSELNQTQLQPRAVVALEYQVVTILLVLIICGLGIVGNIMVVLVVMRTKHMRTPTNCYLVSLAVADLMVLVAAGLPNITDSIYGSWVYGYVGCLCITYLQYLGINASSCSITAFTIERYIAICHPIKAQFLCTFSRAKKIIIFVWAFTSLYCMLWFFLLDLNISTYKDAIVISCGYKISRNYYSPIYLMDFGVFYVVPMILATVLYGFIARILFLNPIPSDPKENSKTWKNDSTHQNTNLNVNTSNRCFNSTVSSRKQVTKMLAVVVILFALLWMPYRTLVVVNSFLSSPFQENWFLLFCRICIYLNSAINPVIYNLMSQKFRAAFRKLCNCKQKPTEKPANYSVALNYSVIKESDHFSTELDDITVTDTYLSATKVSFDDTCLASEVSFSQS
Method in brief: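 Intracellular calcium fluorescence, read kinetically every second over 3 min, reports TRH-evoked signalling in HEK293 cells carrying TRHR. Test compounds were added 5 min ahead of a 1 nM TRH challenge.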

[13] = target: Thyrotropin-releasing hormone receptor (Homo sapiens) (UniProt P34981); assay: qHTS assay to identify small molecule agonists of the thyrotropin-releasing hormone receptor (TRHR) signaling pathway (AID 1346891; calls by dose curve;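 further: HEK293 cells expressing TRHR with calcium dye readout; series mostly up to about 58 µM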)
Method in brief: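 Overnight-plated (18 h, 37 °C, 5% CO2) TRHR-Hek293 cells; 2 h calcium dye at 37 °C; compound in DMSO; 3-min kinetic fluorescence read.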

[14] = Human pregnane X receptor (PXR) small molecule agonists, qHTS cell viability counter screen (AID 1346977); further: nearly all actives have a fitted effect of over 50% in size
Method in brief: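 After a 5hr pre-incubation, PXR-Luc HepG2 cells received compounds plus positive control in DMSO and were kept 24hr at 37C. Cell viability was quantified by fluorescence from CellTiter-Fluor added for the final hour.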

[15] = Caspase-3/7 induction in HepG2 cells by small molecules, qHTS assay (AID 1346978); further: nearly all actives have a fitted effect of over 15% in size
Method in brief: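 Caspase-3/7 induction was measured by Caspase-Glo 3/7 luminescence (30 min, room temperature) after a 17 hr compound exposure of wild-type HepG2 cells seeded at 2,000 per well and pre-incubated 5 hr.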

[16] = Caspase-3/7 induction in CHO-K1 cells by small molecules, qHTS cell viability counter screen (AID 1346979); further: nearly all actives have a fitted effect of over 35% in size
Method in brief: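 Multiplexed with Caspase-Glo 3/7 in CHO-K1 cells, this counter screen added CellTiter-Fluor after 16hr of compound exposure and recorded fluorescence 1hr later.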

[17] = Caspase-3/7 induction in CHO-K1 cells by small molecules, qHTS assay (AID 1346980); further: nearly all actives have a fitted effect of over 15% in size
Method in brief: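 Luminescent Caspase-Glo 3/7 read (30min, room temperature) quantified apoptosis induction. Cells were wild-type CHO-K1, treated with compound for 17hr at 37 C and 5% CO2.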

[18] = Caspase-3/7 induction in HepG2 cells by small molecules, qHTS cell viability counter screen (AID 1346981); further: series mostly up to about 92 µM; nearly all actives have a fitted effect of over 30% in size
Method in brief: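 HepG2, WT, 2,000 cells/well; 5 hr pre-incubation 37 C/5% CO2; compound pin-transferred from DMSO; 16 hr exposure; CellTiter-Fluor, 1 hr; fluorescence read.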

[19] = qHTS assay to identify small molecule agonists of the TGF-beta/Smad signaling pathway - cell viability counter screen (AID 1346829); further: top concentration of the series differs between compounds; nearly all actives have a fitted effect of over 45% in size
Method in brief: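 HEK 293T SBE-bla line, 5 hr compound exposure at 37 C, multiplexed CellTiter-Glo viability read by luminescence.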

[20] = target: Nuclear receptor subfamily 1 group I member 2 (Homo sapiens) (UniProt O75469); assay: Human pregnane X receptor (PXR) small molecule agonists, qHTS assay (AID 1346982); further: nearly all actives have a fitted effect of over 35% in size
Nuclear receptor subfamily 1 group I member 2 (Homo sapiens), sequence (O75469 whole entry, looked up): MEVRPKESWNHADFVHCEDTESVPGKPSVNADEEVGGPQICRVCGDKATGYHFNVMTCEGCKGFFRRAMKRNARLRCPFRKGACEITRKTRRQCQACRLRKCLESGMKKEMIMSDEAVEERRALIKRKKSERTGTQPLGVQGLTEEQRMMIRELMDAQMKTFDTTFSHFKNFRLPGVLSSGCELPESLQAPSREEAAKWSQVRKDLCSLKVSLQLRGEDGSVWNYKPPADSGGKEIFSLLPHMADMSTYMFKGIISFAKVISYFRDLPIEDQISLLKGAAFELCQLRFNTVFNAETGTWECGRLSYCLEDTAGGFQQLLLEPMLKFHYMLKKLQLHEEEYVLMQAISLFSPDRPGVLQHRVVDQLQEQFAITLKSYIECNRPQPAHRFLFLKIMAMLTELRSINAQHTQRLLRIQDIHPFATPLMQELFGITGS
Method in brief: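 Luciferase signal from ONE-Glo (30 min, room temperature) measured activation of hPXR-driven CYP3A4 reporter expression in PXR-Luc HepG2 cells treated with compounds for 24 hr at 37 C.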
On the % scale 0 is the no-effect control and ±100 the full control effect.

C/C=C(\C)C=O
inactive: outcome [1] | Potency [2] | outcome [3] | outcome [4] | outcome [5] | Potency [7] | outcome [8] | Potency [9] | outcome [10] | outcome [11] | outcome [12] | Potency [13] | outcome [14] | outcome [15] | Potency [16] | outcome [17] | outcome [18]
active: Potency [6] 21.8 µM

O=CN1CCCCC1
inactive: outcome [1] | Potency [2] | outcome [3] | outcome [4] | outcome [5] | Potency [6] | Potency [7] | outcome [8] | Potency [9] | outcome [10] | outcome [19] | outcome [11] | outcome [14] | outcome [15] | Potency [16] | outcome [17] | outcome [18]

CC[C@@]1(c2ccccc2)NC(=O)N(C)C1=O
inactive: outcome [1] | Potency [2] | outcome [3] | outcome [4] | outcome [5] | Potency [6] | Potency [7] | outcome [8] | Potency [9] | outcome [10] | outcome [11] | outcome [12] | Potency [13] | outcome [14] | outcome [15] | Potency [16] | outcome [17] | outcome [18] | Potency [20]

CCCC(=O)CC
inactive: outcome [1] | Potency [2] | outcome [3] | outcome [4] | outcome [5] | Potency [6] | Potency [7] | outcome [8] | outcome [10] | outcome [19] | outcome [11] | outcome [12] | Potency [13] | outcome [14] | outcome [15] | Potency [16] | outcome [17] | outcome [18] | Potency [20]

CCCCCCCCCCCCCCCC(=O)OC
inactive: activity change, negative = cytotoxicity [1] 0.248% [at 19 µM] | activation [2] -2.08% [at 19 µM] | cAMP activity change [3] -2.44% [at 18.9 µM] | activity change, negative = inhibition [4] 1.93% [at 19 µM] | activity change, negative = cytotoxicity [5] -0.526% [at 19 µM] | activation [6] -3.12% [at 19 µM] | activity change, negative = inhibition [7] 0.526% [at 18.9 µM] | activity change, negative = cytotoxicity [8] 20% [at 18.9 µM] | viability change, negative = cytotoxic [10] 1.68% [at 15.8 µM] | activity change, negative = cytotoxicity [19] -0.944% [at 15.8 µM] | activation [11] 0.447% [at 15.8 µM] | activity, negative = inhibition [12] 0.477% [at 10.5 µM] | activity change, negative = cytotoxicity [14] 0.375% [at 19 µM] | caspase activation [15] 1.29% [at 19 µM] | activity change, negative = cytotoxicity [16] 3.95% [at 19 µM] | caspase-3/7 activation [17] 1.1% [at 19 µM] | activity change, negative = cytotoxicity [18] -1.7% [at 19 µM] | activation [20] 4.26% [at 19 µM]

N#CC1(N)CCCCC1
inactive: outcome [1] | Potency [2] | outcome [3] | outcome [4] | outcome [5] | Potency [6] | Potency [7] | Potency [9] | outcome [10] | outcome [19] | outcome [11] | outcome [12] | Potency [13] | outcome [14] | outcome [15] | Potency [16] | outcome [17] | outcome [18]

CN(C)c1ccncc1
inactive: outcome [1] | Potency [2] | outcome [3] | outcome [4] | outcome [5] | Potency [6] | Potency [7] | outcome [8] | Potency [9] | outcome [10] | outcome [19] | outcome [11] | outcome [14] | outcome [15] | outcome [17] | outcome [18] | Potency [20]

CC(=O)SCC(CC(=O)c1ccc(C)cc1)C(=O)O (centres undefined)
inactive: outcome [1] | Potency [2] | outcome [3] | outcome [4] | outcome [5] | Potency [6] | Potency [7] | outcome [8] | Potency [9] | outcome [10] | outcome [11] | outcome [12] | outcome [14] | outcome [15] | Potency [16] | outcome [17] | outcome [18] | Potency [20]
